# Measurements reported in the supplement of paper PMC11732987, “Enantioselective OTUD7B fragment discovery through chemoproteomics screening and high-throughput optimisation” (Communications Chemistry, 2025).
# A number with no mark means an inactive call.
# Legend:
# Assay in all cases: log2 ratio of Biotin-Ahx-Ub-VS probe labelling (fragment/DMSO); higher = less target engagement (more negative = stronger competition), active = hit call of the paper (q ≤ 0.05, log2 ratio ≤ -1)
# Settings in all cases: compound concentration: 200 uM; treatment time: 3 h
# USP9X = USP9X (UniProt Q93008)
# Chain of USP9X (Q93008 whole entry, the tested form may be a part): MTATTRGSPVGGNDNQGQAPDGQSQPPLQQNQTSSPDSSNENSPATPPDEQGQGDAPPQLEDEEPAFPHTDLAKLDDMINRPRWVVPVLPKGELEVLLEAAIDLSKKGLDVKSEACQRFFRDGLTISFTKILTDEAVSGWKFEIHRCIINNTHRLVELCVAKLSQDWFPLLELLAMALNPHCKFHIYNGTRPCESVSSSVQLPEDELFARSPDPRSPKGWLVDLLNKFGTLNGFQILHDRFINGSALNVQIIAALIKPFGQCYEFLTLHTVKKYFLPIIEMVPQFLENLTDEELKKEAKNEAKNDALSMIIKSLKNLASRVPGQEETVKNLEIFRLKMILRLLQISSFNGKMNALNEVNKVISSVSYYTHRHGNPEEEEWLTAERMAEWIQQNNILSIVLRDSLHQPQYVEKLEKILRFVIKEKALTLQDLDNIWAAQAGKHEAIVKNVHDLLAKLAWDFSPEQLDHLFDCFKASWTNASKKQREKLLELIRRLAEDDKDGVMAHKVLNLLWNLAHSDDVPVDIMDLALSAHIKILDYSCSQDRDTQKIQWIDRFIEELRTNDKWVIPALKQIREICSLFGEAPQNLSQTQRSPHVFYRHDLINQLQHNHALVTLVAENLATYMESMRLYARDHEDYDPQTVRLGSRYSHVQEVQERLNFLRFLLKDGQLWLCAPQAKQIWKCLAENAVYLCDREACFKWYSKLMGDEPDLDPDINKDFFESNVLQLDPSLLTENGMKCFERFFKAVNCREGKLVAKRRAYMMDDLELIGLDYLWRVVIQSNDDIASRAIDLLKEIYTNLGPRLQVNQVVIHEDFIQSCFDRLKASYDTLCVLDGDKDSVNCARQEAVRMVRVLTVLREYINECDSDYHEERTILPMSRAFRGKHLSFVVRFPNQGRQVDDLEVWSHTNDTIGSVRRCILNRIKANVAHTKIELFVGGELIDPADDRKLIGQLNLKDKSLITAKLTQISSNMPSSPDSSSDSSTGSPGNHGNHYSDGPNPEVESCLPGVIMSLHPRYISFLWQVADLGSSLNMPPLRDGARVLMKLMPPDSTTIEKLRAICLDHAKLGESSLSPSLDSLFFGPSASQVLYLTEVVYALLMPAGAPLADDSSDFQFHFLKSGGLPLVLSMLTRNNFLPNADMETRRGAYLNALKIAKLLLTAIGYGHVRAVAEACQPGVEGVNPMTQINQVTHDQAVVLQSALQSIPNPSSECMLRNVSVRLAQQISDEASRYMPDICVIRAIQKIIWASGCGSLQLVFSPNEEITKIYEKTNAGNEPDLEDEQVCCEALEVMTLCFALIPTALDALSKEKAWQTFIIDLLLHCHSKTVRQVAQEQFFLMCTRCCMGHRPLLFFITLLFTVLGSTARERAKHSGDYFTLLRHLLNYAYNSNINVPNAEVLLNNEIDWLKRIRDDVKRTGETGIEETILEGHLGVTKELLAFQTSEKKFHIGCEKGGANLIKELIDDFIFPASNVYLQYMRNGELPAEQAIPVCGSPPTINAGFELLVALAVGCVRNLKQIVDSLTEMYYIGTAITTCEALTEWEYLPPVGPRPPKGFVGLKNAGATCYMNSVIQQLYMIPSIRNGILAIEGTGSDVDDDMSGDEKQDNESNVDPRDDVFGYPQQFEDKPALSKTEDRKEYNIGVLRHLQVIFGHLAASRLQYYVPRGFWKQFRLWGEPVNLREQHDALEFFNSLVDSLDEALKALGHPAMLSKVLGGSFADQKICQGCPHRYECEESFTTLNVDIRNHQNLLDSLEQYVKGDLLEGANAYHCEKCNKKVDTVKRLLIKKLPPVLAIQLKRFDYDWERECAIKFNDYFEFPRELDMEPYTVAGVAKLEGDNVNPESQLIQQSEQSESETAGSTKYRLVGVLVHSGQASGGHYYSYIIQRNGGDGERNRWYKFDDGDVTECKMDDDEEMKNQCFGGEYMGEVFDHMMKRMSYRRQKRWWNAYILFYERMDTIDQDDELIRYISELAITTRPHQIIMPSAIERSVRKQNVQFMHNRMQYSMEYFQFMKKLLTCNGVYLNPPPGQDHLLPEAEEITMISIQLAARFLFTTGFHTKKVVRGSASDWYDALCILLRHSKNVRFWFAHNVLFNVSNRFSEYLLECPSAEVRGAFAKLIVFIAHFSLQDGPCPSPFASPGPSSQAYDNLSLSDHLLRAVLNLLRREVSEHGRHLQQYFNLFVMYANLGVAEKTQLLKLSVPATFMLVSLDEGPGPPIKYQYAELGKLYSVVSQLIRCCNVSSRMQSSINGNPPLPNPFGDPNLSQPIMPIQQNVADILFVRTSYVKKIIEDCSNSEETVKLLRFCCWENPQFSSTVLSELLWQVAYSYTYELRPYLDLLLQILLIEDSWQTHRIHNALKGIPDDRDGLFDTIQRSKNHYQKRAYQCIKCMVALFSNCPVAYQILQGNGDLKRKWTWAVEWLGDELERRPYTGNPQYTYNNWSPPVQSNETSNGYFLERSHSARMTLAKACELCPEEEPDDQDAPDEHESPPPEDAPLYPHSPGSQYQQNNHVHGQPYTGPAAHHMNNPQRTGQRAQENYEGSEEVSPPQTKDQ
# Method in brief: (§1)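 HEK293T lysate (495 µg per sample, in Tris/CHAPS/IGEPAL buffer with protease inhibitors) was treated in triplicate with fragment at 200 µM or with DMSO for 3 h. It was then treated with Biotin-Ahx-Ub-VS (0.5 µM final) for 1 h. Labelled DUBs were NeutrAvidin-enriched, digested with LysC and trypsin, and run by diaPASEF LC-MS/MS. Spectronaut label-free quantities were global-median-normalised. Values are average log2 ratios fragment/DMSO by unpaired t-test, using proteins with ≥2 unique peptides.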
# UniProt O00487 = target: UniProt O00487
# Method in brief: as §1
# UniProt O00507 = target: UniProt O00507
# Chain of UniProt O00507 (O00507 whole entry): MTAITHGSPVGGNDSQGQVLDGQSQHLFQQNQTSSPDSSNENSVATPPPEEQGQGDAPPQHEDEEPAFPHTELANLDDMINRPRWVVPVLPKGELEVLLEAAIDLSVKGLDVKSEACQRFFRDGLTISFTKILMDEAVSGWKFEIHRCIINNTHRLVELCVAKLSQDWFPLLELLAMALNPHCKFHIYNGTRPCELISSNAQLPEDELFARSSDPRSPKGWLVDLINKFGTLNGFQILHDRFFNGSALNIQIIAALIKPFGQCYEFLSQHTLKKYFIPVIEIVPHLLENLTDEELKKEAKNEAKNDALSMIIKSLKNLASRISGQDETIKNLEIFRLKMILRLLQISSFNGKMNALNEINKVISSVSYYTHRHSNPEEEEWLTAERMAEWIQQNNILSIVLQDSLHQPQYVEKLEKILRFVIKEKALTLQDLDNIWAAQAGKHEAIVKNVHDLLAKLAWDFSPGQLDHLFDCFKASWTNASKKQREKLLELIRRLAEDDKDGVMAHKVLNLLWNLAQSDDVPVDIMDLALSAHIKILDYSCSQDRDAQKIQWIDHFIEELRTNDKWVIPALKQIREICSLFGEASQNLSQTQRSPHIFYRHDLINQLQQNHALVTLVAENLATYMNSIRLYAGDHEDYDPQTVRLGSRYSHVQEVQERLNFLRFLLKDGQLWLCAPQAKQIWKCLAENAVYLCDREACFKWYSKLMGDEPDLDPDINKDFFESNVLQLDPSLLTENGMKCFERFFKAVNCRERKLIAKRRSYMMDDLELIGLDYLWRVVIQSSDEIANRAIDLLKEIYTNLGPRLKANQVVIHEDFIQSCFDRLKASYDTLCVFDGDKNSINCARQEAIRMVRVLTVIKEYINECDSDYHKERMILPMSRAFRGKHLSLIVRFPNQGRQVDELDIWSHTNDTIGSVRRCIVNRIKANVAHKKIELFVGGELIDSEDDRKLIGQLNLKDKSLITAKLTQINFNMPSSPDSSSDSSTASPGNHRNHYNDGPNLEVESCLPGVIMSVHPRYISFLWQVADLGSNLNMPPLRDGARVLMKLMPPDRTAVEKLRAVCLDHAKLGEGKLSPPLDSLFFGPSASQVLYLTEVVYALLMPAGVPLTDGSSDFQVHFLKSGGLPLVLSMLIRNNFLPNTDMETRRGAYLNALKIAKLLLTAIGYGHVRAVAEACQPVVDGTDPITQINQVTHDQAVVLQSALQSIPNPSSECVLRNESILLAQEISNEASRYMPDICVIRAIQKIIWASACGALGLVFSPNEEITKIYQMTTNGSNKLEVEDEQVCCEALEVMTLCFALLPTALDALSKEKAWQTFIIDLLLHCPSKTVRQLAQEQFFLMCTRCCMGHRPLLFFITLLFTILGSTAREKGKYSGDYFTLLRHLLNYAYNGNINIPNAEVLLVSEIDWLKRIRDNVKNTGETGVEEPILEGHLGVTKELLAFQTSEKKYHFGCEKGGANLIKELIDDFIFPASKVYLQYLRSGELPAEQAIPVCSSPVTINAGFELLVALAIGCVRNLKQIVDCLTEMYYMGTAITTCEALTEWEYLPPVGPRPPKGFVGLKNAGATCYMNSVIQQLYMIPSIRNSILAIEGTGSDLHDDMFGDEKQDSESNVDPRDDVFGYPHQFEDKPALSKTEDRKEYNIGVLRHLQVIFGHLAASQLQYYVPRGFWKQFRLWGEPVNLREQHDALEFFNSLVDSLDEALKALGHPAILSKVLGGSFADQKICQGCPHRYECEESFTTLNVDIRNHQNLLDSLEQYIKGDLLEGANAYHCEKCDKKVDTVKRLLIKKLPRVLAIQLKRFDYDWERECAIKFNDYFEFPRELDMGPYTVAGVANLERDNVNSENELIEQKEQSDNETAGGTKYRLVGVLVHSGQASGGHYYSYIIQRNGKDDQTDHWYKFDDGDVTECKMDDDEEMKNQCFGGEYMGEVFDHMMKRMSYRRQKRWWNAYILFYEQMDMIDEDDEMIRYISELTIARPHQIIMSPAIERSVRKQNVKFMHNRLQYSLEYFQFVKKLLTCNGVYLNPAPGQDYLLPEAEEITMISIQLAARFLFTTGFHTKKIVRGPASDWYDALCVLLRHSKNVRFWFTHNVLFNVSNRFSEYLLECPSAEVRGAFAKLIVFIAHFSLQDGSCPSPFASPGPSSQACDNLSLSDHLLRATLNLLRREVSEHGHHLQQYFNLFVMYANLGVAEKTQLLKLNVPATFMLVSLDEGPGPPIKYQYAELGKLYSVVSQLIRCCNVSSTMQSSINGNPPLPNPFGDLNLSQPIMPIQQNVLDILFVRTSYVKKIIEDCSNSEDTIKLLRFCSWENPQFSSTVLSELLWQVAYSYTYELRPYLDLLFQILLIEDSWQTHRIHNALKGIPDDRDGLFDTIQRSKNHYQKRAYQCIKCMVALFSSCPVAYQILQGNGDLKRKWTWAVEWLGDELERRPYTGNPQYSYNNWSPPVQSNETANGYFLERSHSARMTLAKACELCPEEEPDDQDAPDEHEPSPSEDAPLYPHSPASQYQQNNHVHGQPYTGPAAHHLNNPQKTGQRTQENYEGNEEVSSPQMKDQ
# Method in brief: as §1
# UniProt P51784 = target: UniProt P51784
# Method in brief: as §1
# UniProt Q5T2D3 = target: T1, UniProt Q5T2D3
# T1 sequence (whole entry): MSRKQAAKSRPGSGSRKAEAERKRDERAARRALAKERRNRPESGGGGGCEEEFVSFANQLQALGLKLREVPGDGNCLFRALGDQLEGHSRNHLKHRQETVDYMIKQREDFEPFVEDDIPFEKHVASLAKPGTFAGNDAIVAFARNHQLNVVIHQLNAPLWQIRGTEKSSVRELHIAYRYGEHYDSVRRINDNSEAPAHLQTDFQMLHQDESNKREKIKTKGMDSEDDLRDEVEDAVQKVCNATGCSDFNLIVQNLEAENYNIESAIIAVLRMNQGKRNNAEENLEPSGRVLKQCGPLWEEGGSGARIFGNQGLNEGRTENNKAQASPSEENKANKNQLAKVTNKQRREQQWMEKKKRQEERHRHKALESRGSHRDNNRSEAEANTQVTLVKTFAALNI
# Method in brief: as §1
# UniProt Q8TE49 = target: T2, UniProt Q8TE49
# T2 sequence (whole entry): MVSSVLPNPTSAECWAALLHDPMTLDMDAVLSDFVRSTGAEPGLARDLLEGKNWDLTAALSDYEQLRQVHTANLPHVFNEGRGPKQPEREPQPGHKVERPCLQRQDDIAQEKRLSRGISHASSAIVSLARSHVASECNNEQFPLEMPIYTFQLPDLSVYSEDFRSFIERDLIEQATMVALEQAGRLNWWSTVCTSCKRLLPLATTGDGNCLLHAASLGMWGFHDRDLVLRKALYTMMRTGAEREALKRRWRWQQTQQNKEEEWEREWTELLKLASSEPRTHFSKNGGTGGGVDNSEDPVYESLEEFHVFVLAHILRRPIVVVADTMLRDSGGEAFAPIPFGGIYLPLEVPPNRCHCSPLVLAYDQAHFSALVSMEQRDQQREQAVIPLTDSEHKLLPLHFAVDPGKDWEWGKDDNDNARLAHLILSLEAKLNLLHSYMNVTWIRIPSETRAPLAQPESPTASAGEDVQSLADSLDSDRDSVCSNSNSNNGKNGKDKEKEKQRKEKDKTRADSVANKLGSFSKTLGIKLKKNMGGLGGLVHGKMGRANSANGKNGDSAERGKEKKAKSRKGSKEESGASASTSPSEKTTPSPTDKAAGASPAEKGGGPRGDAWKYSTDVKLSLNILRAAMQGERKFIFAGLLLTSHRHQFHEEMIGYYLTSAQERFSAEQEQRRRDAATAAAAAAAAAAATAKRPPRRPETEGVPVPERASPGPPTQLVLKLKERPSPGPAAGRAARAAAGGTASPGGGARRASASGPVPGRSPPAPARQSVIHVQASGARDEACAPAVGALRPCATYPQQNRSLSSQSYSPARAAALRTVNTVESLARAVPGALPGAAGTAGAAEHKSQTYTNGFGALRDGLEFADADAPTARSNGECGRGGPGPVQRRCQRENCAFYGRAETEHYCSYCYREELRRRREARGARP
# Method in brief: as §1
# UniProt Q9P2H5 = target: T3, UniProt Q9P2H5
# T3 sequence (whole entry): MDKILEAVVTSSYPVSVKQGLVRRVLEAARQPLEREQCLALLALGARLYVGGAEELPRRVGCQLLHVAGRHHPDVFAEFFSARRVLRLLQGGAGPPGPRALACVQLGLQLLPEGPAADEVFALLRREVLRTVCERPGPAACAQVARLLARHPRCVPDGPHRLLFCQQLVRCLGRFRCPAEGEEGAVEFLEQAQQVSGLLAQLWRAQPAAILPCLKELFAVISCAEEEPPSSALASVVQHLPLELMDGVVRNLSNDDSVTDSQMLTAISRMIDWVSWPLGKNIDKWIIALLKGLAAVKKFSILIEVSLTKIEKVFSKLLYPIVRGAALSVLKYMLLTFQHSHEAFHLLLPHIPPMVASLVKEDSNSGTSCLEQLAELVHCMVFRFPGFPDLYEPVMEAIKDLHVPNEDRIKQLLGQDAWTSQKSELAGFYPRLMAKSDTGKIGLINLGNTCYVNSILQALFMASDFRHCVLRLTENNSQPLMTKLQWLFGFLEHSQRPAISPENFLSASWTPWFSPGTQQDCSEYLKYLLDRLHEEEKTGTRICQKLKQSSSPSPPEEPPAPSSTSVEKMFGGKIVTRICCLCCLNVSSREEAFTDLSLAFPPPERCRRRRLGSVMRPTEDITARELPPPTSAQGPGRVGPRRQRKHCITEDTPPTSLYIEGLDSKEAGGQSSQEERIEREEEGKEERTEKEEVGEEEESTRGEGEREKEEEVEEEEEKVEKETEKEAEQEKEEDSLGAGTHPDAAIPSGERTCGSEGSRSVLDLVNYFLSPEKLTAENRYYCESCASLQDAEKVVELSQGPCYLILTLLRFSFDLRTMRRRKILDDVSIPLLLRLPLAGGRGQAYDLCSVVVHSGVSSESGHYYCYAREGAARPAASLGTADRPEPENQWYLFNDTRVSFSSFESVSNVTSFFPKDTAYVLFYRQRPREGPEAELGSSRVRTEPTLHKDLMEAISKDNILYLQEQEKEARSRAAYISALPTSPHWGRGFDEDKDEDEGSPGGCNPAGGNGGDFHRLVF
# Method in brief: as §1
# UniProt Q9UGI0 = target: T4, UniProt Q9UGI0
# T4 sequence (whole entry): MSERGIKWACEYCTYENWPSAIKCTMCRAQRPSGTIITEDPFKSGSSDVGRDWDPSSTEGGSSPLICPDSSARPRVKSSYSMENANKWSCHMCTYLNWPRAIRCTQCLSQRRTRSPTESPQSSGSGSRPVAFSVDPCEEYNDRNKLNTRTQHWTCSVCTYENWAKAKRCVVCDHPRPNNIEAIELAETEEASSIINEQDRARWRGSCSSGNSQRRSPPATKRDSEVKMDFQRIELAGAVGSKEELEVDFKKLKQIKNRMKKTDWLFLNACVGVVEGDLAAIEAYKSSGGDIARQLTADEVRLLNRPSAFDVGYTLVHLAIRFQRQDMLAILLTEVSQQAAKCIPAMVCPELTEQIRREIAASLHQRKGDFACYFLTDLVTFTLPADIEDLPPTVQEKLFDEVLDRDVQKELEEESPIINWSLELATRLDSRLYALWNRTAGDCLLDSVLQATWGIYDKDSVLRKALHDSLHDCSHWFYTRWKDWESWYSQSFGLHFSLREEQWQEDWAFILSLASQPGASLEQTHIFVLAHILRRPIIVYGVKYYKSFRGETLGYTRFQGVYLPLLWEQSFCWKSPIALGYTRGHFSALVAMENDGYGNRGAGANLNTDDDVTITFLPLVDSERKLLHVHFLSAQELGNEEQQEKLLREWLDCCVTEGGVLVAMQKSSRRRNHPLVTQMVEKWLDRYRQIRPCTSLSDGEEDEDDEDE
# Method in brief: as §1
# YOD1 = target: T5, YOD1 (UniProt Q5VVQ6)
# T5 sequence (whole entry): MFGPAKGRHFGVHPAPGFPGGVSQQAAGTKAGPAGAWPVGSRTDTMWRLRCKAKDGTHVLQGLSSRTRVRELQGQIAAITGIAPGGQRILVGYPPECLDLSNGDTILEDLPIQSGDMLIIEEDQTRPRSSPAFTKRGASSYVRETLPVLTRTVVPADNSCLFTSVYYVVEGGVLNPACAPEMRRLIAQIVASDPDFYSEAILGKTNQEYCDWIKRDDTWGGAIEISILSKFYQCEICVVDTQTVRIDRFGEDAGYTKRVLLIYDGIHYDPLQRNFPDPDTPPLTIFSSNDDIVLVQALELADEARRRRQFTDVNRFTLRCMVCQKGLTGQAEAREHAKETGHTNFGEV
# Method in brief: as §1
smiles,measurement,setting,value
O=C(CCl)N1CCN(C(=O)N2CCCCC2)CC1,log2 ratio of Biotin-Ahx-Ub-VS probe labelling,USP9X,-1.11 (active)
same,log2 ratio of Biotin-Ahx-Ub-VS probe labelling,UniProt O00487,-0.0311
same,log2 ratio of Biotin-Ahx-Ub-VS probe labelling,UniProt O00507,-1.18 (active)
same,log2 ratio of Biotin-Ahx-Ub-VS probe labelling,UniProt P51784,-0.772
same,log2 ratio of Biotin-Ahx-Ub-VS probe labelling,UniProt Q5T2D3,-0.618
same,log2 ratio of Biotin-Ahx-Ub-VS probe labelling,UniProt Q8TE49,-0.968
same,log2 ratio of Biotin-Ahx-Ub-VS probe labelling,UniProt Q9P2H5,-0.897
same,log2 ratio of Biotin-Ahx-Ub-VS probe labelling,UniProt Q9UGI0,-1.27 (active)
same,log2 ratio of Biotin-Ahx-Ub-VS probe labelling,YOD1,-0.827
